The campaign covered roughly 310,000 compounds. About 14,000 (4.5%) showed an effect of 50% or more. The effect is printed as a negative number. The entries come from a sample that favours strong results as a whole.
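Also: peak tail current of the secondary pulse compared with the same well before compound.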

For this assay, the target named is human ether-à-go-go-related gene (hERG) potassium channel (human, UniProt Q12809). The assay is described as follows: primary screen, population patch clamp on CHO cells stably expressing hERG; higher = less effect of the substance.
human ether-à-go-go-related gene (hERG) potassium channel, sequence (Q12809 whole entry, looked up): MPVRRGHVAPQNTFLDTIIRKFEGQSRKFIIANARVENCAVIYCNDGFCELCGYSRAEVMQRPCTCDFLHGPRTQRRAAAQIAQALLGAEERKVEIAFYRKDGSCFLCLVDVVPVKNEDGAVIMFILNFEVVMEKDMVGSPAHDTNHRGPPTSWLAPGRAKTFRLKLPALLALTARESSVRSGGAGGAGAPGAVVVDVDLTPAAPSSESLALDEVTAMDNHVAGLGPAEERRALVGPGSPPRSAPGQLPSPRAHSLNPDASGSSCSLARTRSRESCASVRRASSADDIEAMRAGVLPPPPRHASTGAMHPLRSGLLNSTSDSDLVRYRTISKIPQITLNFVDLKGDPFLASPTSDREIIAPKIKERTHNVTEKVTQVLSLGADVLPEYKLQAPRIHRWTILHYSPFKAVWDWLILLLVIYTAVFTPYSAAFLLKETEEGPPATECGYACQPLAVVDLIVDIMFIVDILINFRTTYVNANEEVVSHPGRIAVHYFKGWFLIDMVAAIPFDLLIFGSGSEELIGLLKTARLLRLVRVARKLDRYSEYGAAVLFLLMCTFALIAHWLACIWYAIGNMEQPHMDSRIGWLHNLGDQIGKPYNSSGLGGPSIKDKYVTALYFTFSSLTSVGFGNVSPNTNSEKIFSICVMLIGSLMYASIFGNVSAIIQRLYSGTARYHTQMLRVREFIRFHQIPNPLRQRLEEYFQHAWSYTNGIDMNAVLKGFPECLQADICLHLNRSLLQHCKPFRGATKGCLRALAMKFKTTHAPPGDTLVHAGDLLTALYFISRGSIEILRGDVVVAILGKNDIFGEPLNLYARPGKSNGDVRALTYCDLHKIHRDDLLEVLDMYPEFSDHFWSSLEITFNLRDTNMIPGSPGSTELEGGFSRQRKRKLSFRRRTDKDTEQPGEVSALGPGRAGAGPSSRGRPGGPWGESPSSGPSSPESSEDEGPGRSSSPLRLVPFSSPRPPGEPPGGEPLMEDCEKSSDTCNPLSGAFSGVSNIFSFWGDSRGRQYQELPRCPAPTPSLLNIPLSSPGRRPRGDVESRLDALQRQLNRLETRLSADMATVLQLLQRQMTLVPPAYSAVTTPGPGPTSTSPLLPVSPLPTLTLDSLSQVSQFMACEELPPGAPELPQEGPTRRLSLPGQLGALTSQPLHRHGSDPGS
`CN(Cc1ccccc1)C(=O)CN(Cc1ccccc1)S(C)(=O)=O`: the “hERG current change (%, negative = inhibition) at 10uM” value amounted to -4.6%. For `Cc1c(NC(=O)/C(C#N)=C/c2ccc(-c3ccc(Cl)cc3)o2)c(=O)n(-c2ccccc2)n1C` the value was -41.5%. Turning to `COc1cc2c(cc1NC(=O)COC(=O)CNS(=O)(=O)c1ccc(C)cc1)oc1ccccc12`, the “hERG current change (%, negative = inhibition) at 10uM” value is reported as 1.63%. With `CCc1cc2c(=O)n(N)c(CCC(=O)O)nc2s1` the figure was -8.56%; with `C=CCn1cccc(C(=O)Nc2ccc(C)c(C)c2)c1=O`, -71.9%. For `Cc1ccccc1C(=O)NC(C(N)=O)P(=O)(OC(C)C)OC(C)C` (stereo not drawn) the value was -55.2%; for `Cl.OCCN1CCN(CC(O)COCc2ccc3c(c2)OCO3)CC1` (stereo not drawn), -1.01%. With `COc1cc(CC(=O)OCC(=O)Nc2ccc3c(c2)OCCO3)cc(OC)c1OC` the figure was 26%. With `Cc1ccc2nc(C)c3c(c2c1)N(c1ccccc1)CC3`, the “hERG current change (%, negative = inhibition) at 10uM” value is -74.6%. Take `O=S(=O)(/N=C(/Nc1ccccc1F)c1ccccc1)c1ccccc1`: the “hERG current change (%, negative = inhibition) at 10uM” value was 4.57%. With `COc1ccccc1-c1ccc(Nc2cccc(C(F)(F)F)c2)nn1` the figure was 15.4%; with `NC(=O)c1ccc(NC(=O)CCCc2nc(-c3ccccc3Cl)no2)cc1`, 18.4%. With `COc1ccc(CCC(=O)N2CCN(c3ccccc3)CC2)cc1OC` the figure was 14%; with `CC(=O)N1CCN(CCN2C(C)=CC(=C(C#N)C#N)C=C2C)CC1`, -3.8%; with `Cc1ccc(C)c(-c2[nH]ncc2CN2CCCC(CO)(Cc3ccccc3C)C2)c1` (stereo not drawn), -47.8%. For `COc1ccc(CC(=O)Nc2ccc(-c3noc(COc4ccccc4C)n3)cc2)cc1` the value was 2.1%; for `Cc1cccc(C)c1OCc1cc(C(=O)N(C)Cc2nc3ccccc3[nH]2)no1`, -70.6%; for `COc1ccc(Cn2nnc3c(=O)[nH]c(C(=O)NCCc4ccc(F)cc4)nc32)cc1OC`, 7.28%.

`CCN1CCN(C(=O)c2ccccc2N(Cc2ccccc2)S(=O)(=O)c2ccc(C)cc2)CC1`: the “hERG current change (%, negative = inhibition) at 10uM” value is -53.2%. In the case of `COc1ccccc1/C=N/NC(=O)c1ccc(CN2C(=O)c3cccc4cccc2c34)cc1`, the “hERG current change (%, negative = inhibition) at 10uM” value stood at 2.35%. Take `Cc1c(OCC(=O)N2C[C@H]3C[C@@H](C2)c2cccc(=O)n2C3)ccc2c3c(c(=O)oc12)CCCC3`: the “hERG current change (%, negative = inhibition) at 10uM” value was found to be -13.5%. With `COc1ccc(CCNC(=O)c2cccs2)cc1` the figure was 10.9%; with `CN1C2CCC1CC(OC(=O)c1ccc(Cl)cc1)C2.Cl` (stereo not drawn), -48.9%; with `Cc1ccc(S(=O)(=O)N2CCOCC2)cc1C(=O)NCCCn1ccnc1`, 15.6%.

Regarding `CC1CN(CC(O)COC(c2ccc(Cl)cc2)c2ccc(Cl)cc2)CC(C)O1.Cl` (stereo not drawn), the “hERG current change (%, negative = inhibition) at 10uM” value is recorded as -71.9%.

As to `CCSc1nc(O)cc(=O)n1-c1ccc(OC)cc1`, the “hERG current change (%, negative = inhibition) at 10uM” value amounted to 3.73%.

As for `O=C(O)COc1ccccc1/C=N/NC(=O)CN1CCN(S(=O)(=O)c2ccc(Br)cc2)CC1`, the “hERG current change (%, negative = inhibition) at 10uM” value is given as 4.89%. For `CCC(C)(C)n1nnnc1C(c1ccc(C)cc1)N1CCSCC1` (stereo not drawn) the value was -55.1%. For `O=C(NCCCN1CCCC1=O)[C@H](CSCc1ccccc1)N1Cc2ccccc2C1=O` the value was 1.78%. For `C=CCOc1ccccc1/C=N/NC(=O)c1ccc(Cl)cc1Cl` the value was -6.98%; for `CC1CC(C)(C)N2C(=O)C3(Nc4ccccc4S3)c3cccc1c32` (stereo not drawn), 22.1%. For `Cc1ccc(C(=O)NCCc2ccc(S(=O)(=O)N3CCCC3)cc2)cc1`, the “hERG current change (%, negative = inhibition) at 10uM” value was -0.599%. For `COc1ccc(CN2CCN(Cc3cc4ccccc4o3)CC2CCO)cc1C` (stereo not drawn) the value was -40.4%; for `O=C(NCCN1CCOCC1)c1ccc2c(c1)ncn2C1CCCC1`, -6.39%; for `Cc1ccc(OCC(=O)N2CCCC(CO)(CCOc3ccccc3)C2)cc1` (stereo not drawn), -30.4%. As for `CCOc1ccc(NC(=O)c2ccc(CN3CCc4ccccc4C3)cc2)cc1`, the “hERG current change (%, negative = inhibition) at 10uM” value is reported as 0.805%. With `O=C(Cn1c(=O)oc2ccccc21)c1ccccc1` the figure was -5.11%; with `O=C1CSC(c2ccc([N+](=O)[O-])cc2)N1Cc1ccccc1` (stereo not drawn), -48.8%; with `CC1=C(C(=O)OC(C)C)C(c2cncc(-c3ccc(F)cc3)c2)C(C#N)=C(N)O1` (stereo not drawn), -28.6%.

With `COCCNC(=O)c1cc(Sc2nnc(C)s2)nc2ccccc12`, the “hERG current change (%, negative = inhibition) at 10uM” value came to -18.2%.

For `CCCCC1(C(=O)OCC)NC(c2ccc(O)cc2)C2C(=O)N(c3ccccc3)C(=O)C21` (stereo not drawn), the “hERG current change (%, negative = inhibition) at 10uM” value is reported as -3.73%. With `C=C(C)COc1ccc(-c2[nH]ncc2-c2ccc(OC)c(OC)c2)c(O)c1` the figure was -0.891%. As for `CN1CCN(CC(=O)Nc2ccc(Cl)cc2C(=O)c2ccccc2)CC1`, the “hERG current change (%, negative = inhibition) at 10uM” value is given as -77.2%. For `Cc1cccc(C)c1Nc1nnc(SCC(=O)NC2CCS(=O)(=O)C2)s1` (stereo not drawn) the value was 1.96%; for `O=C(Nc1ccc(OC(F)(F)F)cc1)c1ccc(S(=O)(=O)N2CCOCC2)o1`, -53.7%. As for `O=C(c1cc(-c2ccncc2)nc2ccc(Br)cc12)N1CCN(c2ccccn2)CC1`, the “hERG current change (%, negative = inhibition) at 10uM” value amounted to -37.2%. With `CC1Sc2ccc(S(=O)(=O)N3CCC(C(=O)NCc4ccc(Cl)cc4)CC3)cc2NC1=O` (stereo not drawn) the figure was -5.58%.

As to `COc1ccc(N(C(C)C(=O)N/N=C/c2cc(Br)c(C)o2)S(C)(=O)=O)cc1` (stereo not drawn), the “hERG current change (%, negative = inhibition) at 10uM” value was -54%. With `CC(C)(C)c1ccccc1NC(=S)NC1CCCC1` the figure was 1.41%; with `CCOC(=O)N1CCC(N2CCN(c3ccccc3)CC2)CC1.Cl`, -21.4%; with `CCOc1cc(Br)c(C=O)cc1OCC`, 22.1%. As for `Cn1c(=O)cc(SCC(=O)N2CCC3(CC2)OCCO3)c2ccccc21`, the “hERG current change (%, negative = inhibition) at 10uM” value is recorded as -1.64%.

For `O=C(N/C(=C/c1cccs1)C(=O)N1CCOCC1)c1ccco1`, the “hERG current change (%, negative = inhibition) at 10uM” value was determined as -1.03%.

Regarding `O=C(Nc1cc(Cl)ccc1N1CCCC1)C1=NN(c2ccccc2)C(=O)CC1`, the “hERG current change (%, negative = inhibition) at 10uM” value is -16.9%. With `O=C(Cn1cnc2ccccc2c1=O)NC1CCCc2ccccc21` (stereo not drawn) the figure was 6.08%; with `O=C(NCCc1cccnc1)C1CCC(=O)N(CCc2cccc(F)c2)C1` (stereo not drawn), 7.99%. For `Cc1ccc(C)c(NC(=O)CSc2nc(=O)n(CCN3CCOCC3)c3c2CCCC3)c1`, the “hERG current change (%, negative = inhibition) at 10uM” value was found to be -24.2%.

(Values after publication PMC4336329 (PLoS ONE, 2015).)
